The source of these data is PubChem BioAssay.

The source made the active and inactive calls. Unless noted, no rule for the calls is given here.

The test system of experiment [1] is XIP peptide (Xip251-270) binding. As to the kind of experiment: small-molecule binders of XIP peptide, primary screen, biochemical, small-molecule microarray, fluorescence 635/667 nm, 0.1 µg/mL protein (AID 1182). Particulars: fluorescent protein binding, 635 nm, higher = more signal, called active from +8 up or from −8 down.
Experiment [2] deals with XIP peptide (Xip251-270). Nature of the experiment: small-molecule binders of XIP peptide, primary screen, biochemical, small-molecule microarray, fluorescence 635/667 nm, 0.5 µg/mL protein (AID 1183). To be noted: small-molecule microarray binding, fluorescence 635 nm; higher = more signal.
A short description of experiment [3]: Plasmodium falciparum growth inhibition, primary screen, strain 3D7, DAPI fluorescence, 100 nL (AID 1184).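 Also: parasites grown inside human red blood cells in medium with human serum.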 To be noted: P. falciparum 3D7 growth, 3 d, higher = more signal.
The target of experiment [4] is Homeobox protein Hox-A13 (Mus musculus) (UniProt Q62424). Nature of the experiment: inhibitors of HoxA13-DNA binding, primary screen, biochemical, fluorescence polarization, labeled oligonucleotide (AID 1185). To be noted: 15 min, higher = more signal, called active from +8 up or from −8 down.
A short description of experiment [5]: inhibitors of hydroxyurea-induced Chk1 phosphorylation, primary screen, imaging, HeLa, phospho-Chk1 antibody, percent positive cells (AID 1186). To be noted: hydroxyurea-induced phospho-Chk1 immunofluorescence imaging, higher = more signal.
Experiment [6] can be described thus: inhibitors of hydroxyurea-induced Chk1 phosphorylation, primary screen, imaging, HeLa, phospho-Chk1 nuclear intensity (AID 1187). Particulars: hydroxyurea-induced phospho-Chk1 immunofluorescence imaging, higher = more signal.

Sequence of Homeobox protein Hox-A13 (Mus musculus) (Q62424 whole entry, looked up): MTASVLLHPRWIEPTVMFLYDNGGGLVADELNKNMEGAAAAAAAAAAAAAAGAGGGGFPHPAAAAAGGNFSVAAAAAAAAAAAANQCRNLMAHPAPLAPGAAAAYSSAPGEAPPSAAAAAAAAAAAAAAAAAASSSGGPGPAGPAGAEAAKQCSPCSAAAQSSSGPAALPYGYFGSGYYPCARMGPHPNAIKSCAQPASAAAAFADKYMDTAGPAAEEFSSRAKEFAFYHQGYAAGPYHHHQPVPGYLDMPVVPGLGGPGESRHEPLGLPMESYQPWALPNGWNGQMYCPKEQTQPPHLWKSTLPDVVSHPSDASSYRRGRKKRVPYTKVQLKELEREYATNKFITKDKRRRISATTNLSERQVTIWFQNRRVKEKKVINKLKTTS

For `C=C[C@@H](CO)N(Cc1ccc(OC)cc1)S(=O)(=O)c1ccc(Br)cc1`, the composite z-score was -0.798 (inactive) in experiment [1] and -0.315 in experiment [2]. Besides, the z-score in experiment [3] was -0.0153; in experiment [4], -3.98 (inactive); in experiment [5], -0.289 (inactive); in experiment [6] it was -0.157 (inactive).
Take `CN1C(=O)C2C=CC(C(O)c3cccn3C)N(Nc3ccc([N+](=O)[O-])cc3[N+](=O)[O-])C2C1=O` (stereo not drawn): the composite z-score was -0.438 (inactive) in experiment [1] and -0.564 in experiment [2]. Further, the z-score was 0.69 in experiment [3], -5.85 (inactive) in experiment [4], 0.769 (inactive) in experiment [5] and 0.127 (inactive) in experiment [6].
Turning to `C=C(/C(=C/C[C@H](OC(C)=O)c1ccc(CO)o1)c1cnc2ccccc2c1)C(C)C`, the figures for the composite z-score in experiment [1] and in experiment [2] were 0.0103 (inactive) and 0.769, respectively. Moreover, the z-score in experiment [3] was -1.14; in experiment [4], -6.46 (inactive); in experiment [5] it was -0.136 (inactive); in experiment [6], 0.181 (inactive).
As for `CCCCNC(=O)c1ccc(C#CC(C)(C)C)c(OC(C)=O)c1`, the composite z-score in experiment [1] was 0.0374 (inactive); in experiment [2], 0.222. The z-score in experiment [3] is -1.74; in experiment [4] it was -5.71 (inactive); in experiment [5], 0.13 (inactive); in experiment [6], 0.411 (inactive).
As for `[N-]=[N+]=Nc1ccccc1C[C@]1(C(=O)N2CCOCC2)COC(c2ccc(OCCCO)cc2)=N1`, the composite z-score was 0.373 (inactive) in experiment [1] and 0.666 in experiment [2]. Moreover, the z-score was -2.03 in experiment [3], -6.82 (inactive) in experiment [4], -0.488 (inactive) in experiment [5] and -0.338 (inactive) in experiment [6].
As to `COc1ccc([Si](C)(C)[C@H]2[C@H](CC(=O)N(CCO)Cc3ccccc3)O[C@@]3(C(=O)N(C)c4c(Br)cc(C)cc43)[C@@H]2C)cc1`, the composite z-score in experiment [1] is 0.159 (inactive); in experiment [2], 0.334. Besides, the z-score in experiment [3] was -2.08; in experiment [4] it was -6.1 (inactive); in experiment [5] it was -1.82 (inactive); in experiment [6], -1.22 (inactive).
Consider `O=C1O[C@H](c2ccccc2)[C@H](c2ccccc2)N2[C@H]1[C@@H](C(=O)O)[C@]1(C(=O)Nc3ccc(C#CCCO)cc31)[C@H]2c1ccccc1OCCO`, for which the composite z-score in experiment [1] was 0.154 (inactive); in experiment [2] it was 0.736. The z-score is -1.08 in experiment [3], -6.55 (inactive) in experiment [4], 0.55 (inactive) in experiment [5] and 0.175 (inactive) in experiment [6].
Take `COC(=O)C1=CC(CCCO)=CC(c2cccs2)N(C)C=C1C(=O)OC` (stereo not drawn): the composite z-score in experiment [1] is 0.0334 (inactive); in experiment [2] it was 0.819. The z-score is -0.389 in experiment [3], -7.53 (inactive) in experiment [4], 0.176 (inactive) in experiment [5] and 0.219 (inactive) in experiment [6].
On to `CC[C@@H]1O[Si](C(C)C)(C(C)C)c2c1cc(-c1cc(C)c(OC)c(C)c1)nc2-c1ccc(Oc2ccccc2)cc1`, for which the results for the composite z-score in experiment [1] and in experiment [2] were -0.162 (inactive) and -0.22, respectively. The z-score is 0.0977 in experiment [3], -1.52 (inactive) in experiment [4], -0.557 (inactive) in experiment [5] and -0.461 (inactive) in experiment [6].
In the case of `CCCCCN1CC=CC23O[C@@H]4/C=C\CCC(C)OC(=O)C4[C@H]2C(=O)N(C(CO)C(C)C)[C@@H]3C1=O` (stereo partly drawn), the composite z-score in experiment [1] is 0.733 (inactive); in experiment [2], 0.761. The z-score in experiment [3] was -1.07; in experiment [4] it was -5.72 (inactive); in experiment [5], -0.584 (inactive); in experiment [6], -0.113 (inactive).
Turning to `CCCCN1CC=CC23O[C@@H]4/C=C\CCCOC(=O)C4[C@H]2C(=O)N(CCO)[C@@H]3C1=O` (stereo partly drawn), the values for the composite z-score in experiment [1] and in experiment [2] were 0.51 (inactive) and 0.157, respectively. The z-score in experiment [3] was -1.09; in experiment [4], -5.46 (inactive); in experiment [5] it was -0.302 (inactive); in experiment [6], 0.214 (inactive).
As to `O[C@@H](Cc1ccccc1)[C@@H](/C=C/C1CC1)N(CC#Cc1ccccc1)Cc1ccccc1Br`, the values for the composite z-score in experiment [1] and in experiment [2] were -0.112 (inactive) and 0.13, respectively. Further, the z-score was -2.81 in experiment [3], -0.167 (inactive) in experiment [4], -0.36 (inactive) in experiment [5] and -0.214 (inactive) in experiment [6].
In the case of `CCCCC(CC)C(O)C1C=CC2C(=O)N(c3ccccc3)C(=O)C2N1Nc1ccccc1F` (stereo not drawn), the composite z-score is 0.634 (inactive) in experiment [1] and 0.0509 in experiment [2]. Besides, the z-score in experiment [3] was -0.579; in experiment [4], -2.25 (inactive); in experiment [5] it was 0.322 (inactive); in experiment [6], 0.195 (inactive).
In the case of `CCOC(=O)C1=C[C@@H](c2ccccc2)N(S(=O)(=O)c2ccc(C)cc2)[C@H]1c1ccc(OC)cc1`, the composite z-score in experiment [1] was 0.138 (inactive); in experiment [2], 0.599. The z-score in experiment [3] is -1.84; in experiment [4], 0.842 (inactive); in experiment [5] it was -0.0622 (inactive); in experiment [6], -0.614 (inactive).
`C=CC[C@@H](OC(=O)Nc1ccc(SC)cc1)c1ccc(O)c(F)c1`: the composite z-score in experiment [1] is 0.452 (inactive); in experiment [2], 0.257. The z-score in experiment [3] was -0.671; in experiment [4], -1.19 (inactive); in experiment [5], -0.12 (inactive); in experiment [6], 0.539 (inactive).
Turning to `CS(=O)(=O)CCOC(=O)C1=CC(c2ccc(CO)cc2)=CC(C2CC2)N(Cc2sc3ccccc3c2Cl)C=C1C(=O)OCCS(C)(=O)=O` (stereo not drawn), the composite z-score is 0.766 (inactive) in experiment [1] and 0.492 in experiment [2]. Besides, the z-score is -3.02 in experiment [3], 0.0711 (inactive) in experiment [4], -0.27 (inactive) in experiment [5] and 0.137 (inactive) in experiment [6].
Turning to `C=CCOC(=O)[C@@]1(Cc2ccccc2)C[C@H]2CO[C@H](c3ccc(OC)cc3)N2C1=O`, the composite z-score in experiment [1] was -0.373 (inactive); in experiment [2], -0.0614. The z-score was -0.829 in experiment [3], -3.45 (inactive) in experiment [4], -0.0248 (inactive) in experiment [5] and -0.386 (inactive) in experiment [6].
Consider `C[C@@H]1NC(=O)[C@@H](Cc2ccccc2)NC(=O)[C@@]23C(=O)N[C@@H](Cc4ccccc4)C2[C@H](C)[C@@]2(C)O[C@H]2C3/C=C/C/C=C\CNC1=O` (stereo partly drawn), for which the composite z-score in experiment [1] is -0.274 (inactive); in experiment [2], 0.711. For the same compound, the z-score is -0.132 in experiment [3], -6.78 (inactive) in experiment [4], -0.115 (inactive) in experiment [5] and -0.328 (inactive) in experiment [6].
